The values that follow come from PubChem BioAssay.

The source made the active and inactive calls. Unless noted, how the calls were made is not given here.

Assay [1] is described as follows: resazurin metabolic signal in HepG2 cells – cell-based, resazurin fluorescence, 24 h, PK04 Diversity Set, profiling panel (AID 1172). Further: test concentration not given here. To be noted: HepG2 viability, higher = more signal. For orientation: Alamar Blue is a resazurin reagent that responds to reducing activity.
A short description of assay [2]: budding yeast growth changes without added modifier – OD600, strain BY4716, 24 h, basal condition, primary screen (AID 1173). To be noted: S. cerevisiae BY4716 growth, OD600, 24 h; higher = more signal, called active from +8 up or from −8 down.
Assay [3] in a line: viability profiling in MM1S myeloma cells – cell-based, resazurin fluorescence, basal, 24 h, PK04 Diversity Set, profiling panel (AID 1174). Further: test concentration not given here. To be noted: higher = more signal, called active from +8 up or from −8 down.
Assay [4] concerns the target Dihydroorotate dehydrogenase (quinone), mitochondrial (Plasmodium falciparum (isolate 3D7)) (UniProt Q08210). The experiment in a line: inhibition of P. falciparum DHODH – biochemical, C-terminal His tag, absorbance 600 nm, primary screen (AID 1175).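 Further: recombinant parasite enzyme with a five histidine tag at its C terminus; test concentration not given here.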 The note with it: PfDHODH enzyme, DCIP absorbance 600 nm; higher = more signal, called active from +8 up or from −8 down.

The nature of assay [5]: inhibition of PAO1 biofilm formation – strain PAO1, LB-PBS medium, absorbance 600 nm, primary screen (AID 1176). Further: test concentration not given here. To be noted: P. aeruginosa PAO1 growth/biofilm, A600, 12 h; higher = more signal.
Assay [6] is described as follows: growth modulation of vineyard yeast isolate – strain RM11-1a, OD600, basal, 24 h, primary screen (AID 1177).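 Further: cultures grown under basal conditions with no added stressor; test concentration not given here.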 To be noted: S. cerevisiae RM11-1a growth, OD600, 24 h; higher = more signal, called active from +8 up or from −8 down.
Assay [7] is described as follows: growth of efflux-deficient E. coli DRC39 – strain DRC39, OD650, 24 h, E. coli filamentation inducers, primary screen (AID 1178).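 Further: growth measured as culture turbidity by optical density at 650 nm; test concentration not given here.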 The note with it: E. coli DRC39 acrAB, higher = more signal, called active from +8 up or from −8 down.
A short description of assay [8]: growth of efflux-deficient E. coli DRC39 – strain DRC39, OD650, 48 h, E. coli filamentation inducers, primary screen (AID 1179).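 Further: screen aims at cell division blockers that make cells filament.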 To be noted: E. coli DRC39 delta-acrAB growth, higher = more signal, called active from +8 up or from −8 down.
Assay [9] in a line: viability profiling in RPMI8226 myeloma cells – cell-based, resazurin fluorescence, basal, 24 h, PK04 Diversity Set, profiling panel (AID 1180).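 Further: RPMI8826 multiple myeloma cell line at 5000 cells per well; test concentration not given here.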 To be noted: higher = more signal.
Assay [10] addresses E3 ubiquitin-protein ligase XIAP (Homo sapiens) (UniProt P98170). Put plainly: small molecules binding XIAP protein – biophysical, small-molecule microarray, fluorescence 635 nm, primary screen (AID 1181).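 Further: score merges 667 nm emission and signal to noise over triplicate slides.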 The note with it: higher = more signal.

Chain of E3 ubiquitin-protein ligase XIAP (Homo sapiens) (P98170 whole entry, looked up): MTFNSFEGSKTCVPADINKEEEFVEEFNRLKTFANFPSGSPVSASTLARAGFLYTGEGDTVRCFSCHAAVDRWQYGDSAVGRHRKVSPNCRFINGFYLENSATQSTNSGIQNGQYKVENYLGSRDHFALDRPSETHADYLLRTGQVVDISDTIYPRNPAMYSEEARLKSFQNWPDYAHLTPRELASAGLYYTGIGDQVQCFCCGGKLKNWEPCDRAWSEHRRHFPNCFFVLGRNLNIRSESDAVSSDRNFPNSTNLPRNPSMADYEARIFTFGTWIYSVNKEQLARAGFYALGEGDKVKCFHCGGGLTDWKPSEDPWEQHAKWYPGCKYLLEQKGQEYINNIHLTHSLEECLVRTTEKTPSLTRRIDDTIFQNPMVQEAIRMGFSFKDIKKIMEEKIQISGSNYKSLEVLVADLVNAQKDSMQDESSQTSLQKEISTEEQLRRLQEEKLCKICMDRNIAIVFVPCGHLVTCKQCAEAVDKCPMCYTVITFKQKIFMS
Chain of Dihydroorotate dehydrogenase (quinone), mitochondrial (Plasmodium falciparum (isolate 3D7)) (Q08210 whole entry, looked up): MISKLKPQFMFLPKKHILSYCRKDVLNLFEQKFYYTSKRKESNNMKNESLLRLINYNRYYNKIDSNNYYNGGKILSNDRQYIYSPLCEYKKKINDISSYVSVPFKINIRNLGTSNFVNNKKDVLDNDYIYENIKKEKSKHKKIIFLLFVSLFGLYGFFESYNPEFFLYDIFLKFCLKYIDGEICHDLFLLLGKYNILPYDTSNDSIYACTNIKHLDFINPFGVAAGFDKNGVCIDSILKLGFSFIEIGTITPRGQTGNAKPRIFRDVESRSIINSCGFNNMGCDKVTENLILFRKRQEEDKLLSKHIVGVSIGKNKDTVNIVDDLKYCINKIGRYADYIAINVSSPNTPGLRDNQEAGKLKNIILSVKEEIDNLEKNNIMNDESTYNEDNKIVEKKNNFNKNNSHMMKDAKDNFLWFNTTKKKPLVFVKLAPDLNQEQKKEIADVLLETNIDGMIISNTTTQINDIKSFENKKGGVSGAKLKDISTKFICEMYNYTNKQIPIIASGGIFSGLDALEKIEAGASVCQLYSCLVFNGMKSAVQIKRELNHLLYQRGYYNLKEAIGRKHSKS

`CCOC(=O)CCN1C(=O)[C@H]2[C@H]3[C@H](O)[C@H](O)CC(=NOCC=C(C)CCC=C(C)C)[C@@H]3CC[C@H]2C1=O`: the z-score in assay [1] is 0.046; in assay [2] it was 0.448 (inactive); in [3] it was -0.836 (inactive); in assay [5], 0.176 (inactive); in [6] it was -0.839 (inactive); in assay [7], -1.15 (inactive). In addition, the z-score in assay [8] was -0.209 (inactive); in [9], -0.871. The composite z-score was 0.69 (inactive) in [4] and 0.175 in assay [10].

`C[C@@H](c1ccccc1)N1C(=O)[C@H]2[C@H]3[C@H](O)[C@H](O)CC(=NNC(=O)OCc4ccccc4)[C@@H]3CC[C@H]2C1=O`: the z-score in [1] is -0.289; in [2], 0.862 (inactive); in [3], -0.465 (inactive); in [5], -0.155 (inactive); in assay [6], -0.396 (inactive); in assay [7], 0.288 (inactive). In addition, the z-score in [8] is 0.476 (inactive); in assay [9], -0.158. Further, the composite z-score is -0.594 (inactive) in assay [4] and -0.0749 in [10].

`COCC#Cc1ccc([C@@H]2N[C@H](C(=O)O)CC[C@H]2C)cc1`: the z-score was -0.041 in [1]; -1.71 (inactive) in assay [2]; 0.525 (inactive) in assay [3]; 0.143 (inactive) in assay [5]; -2.45 (inactive) in [6]; 0.966 (inactive) in [7]. Moreover, the z-score was -0.94 (inactive) in assay [8] and -0.293 in [9]. Further, the composite z-score in assay [4] is -1.53 (inactive); in assay [10] it was -0.416.

Consider `CC(C)=NO[C@@H](C)c1cn([C@H](CO)Cc2ccccc2)nn1`, for which the z-score in assay [1] was -1.27; in assay [2] it was -1.16 (inactive); in assay [3] it was -0.597 (inactive); in assay [5], 0.0889 (inactive); in assay [6], -2.2 (inactive); in assay [7], 0.0116 (inactive). For the same compound, the z-score in [8] is -1.77 (inactive); in assay [9], -1.18. Also, the composite z-score in assay [4] was -1.44 (inactive); in assay [10], 0.314.

Turning to `CC(CCN1CCCCc2nc(C)c(C)cc21)=NO[C@H](C)c1cn([C@@H]2COC[C@H]2O)nn1`, the z-score in assay [1] is 0.404; in [2] it was 1.62 (inactive); in [3] it was -1.64 (inactive); in [5] it was -0.561 (inactive); in assay [6] it was 0.811 (inactive); in assay [7], 0.715 (inactive). In addition, the z-score in assay [8] is 0.821 (inactive); in [9] it was -0.256. Besides, the composite z-score in [4] is -0.21 (inactive); in [10] it was 0.256.

For `CC(CCC(=O)OC[C@H]1O[C@H](C#Cc2ccccc2)C=C[C@@H]1Oc1ccc(C)cc1)=NO[C@@H](C)c1cc(-c2c(C)cc(C)cc2C)no1`, the z-score in assay [1] was -0.53; in assay [2], 0.0942 (inactive); in assay [3], 0.281 (inactive); in assay [5], -0.798 (inactive); in [6] it was 0.333 (inactive); in [7], -0.135 (inactive). Besides, the z-score in assay [8] is 0.213 (inactive); in assay [9], 0.838. The composite z-score in assay [4] was 1.04 (inactive); in [10], -0.102.

On to `CC(C)C(=O)N[C@H]1CCCN1C(=O)C=Cc1ccccc1`, for which the z-score is -0.274 in assay [1]; 0.881 (inactive) in assay [2]; -0.46 (inactive) in assay [3]; 0.897 (inactive) in [5]; 1.18 (inactive) in assay [6]; -0.0435 (inactive) in assay [7]. Further, the figures for the z-score in assay [8] and in assay [9] were -0.898 (inactive) and -1.03, respectively. Moreover, the composite z-score in assay [4] is 0.581 (inactive); in assay [10], -0.0476.

Take `O=C1C2=CC[C@H]3C(=O)N(C[C@@H]4CCCO4)C(=O)[C@H]3[C@H]2[C@H](O)[C@@H]2O[C@H]12`: the z-score in [1] is -0.154; in [2], -0.87 (inactive); in assay [3], -4.71 (inactive); in assay [5], -0.343 (inactive); in assay [6], -0.511 (inactive); in [7] it was 0.0929 (inactive). Also, the figures for the z-score in assay [8] and in [9] were 0.424 (inactive) and -1.7, respectively. The values for the composite z-score in assay [4] and in [10] were -0.619 (inactive) and 0.204, respectively.

For `O=C1[C@H]2[C@H]3[C@H](O)[C@H](O)CC(=NOC[C@@H](O)COCc4ccco4)[C@@H]3CC[C@H]2C(=O)N1Cc1ccc2c(c1)OCO2`, the z-score in assay [1] is 0.351; in assay [2], 0.182 (inactive); in [3] it was -0.524 (inactive); in assay [5] it was 0.0578 (inactive); in [6], 0.865 (inactive); in [7], 0.764 (inactive). The z-score in assay [8] is 1.29 (inactive); in [9], 0.501. For the same compound, the composite z-score is -0.395 (inactive) in [4] and -0.148 in [10].

As for `C[C@H]1CC[C@@H](C(=O)O)N[C@@H]1c1cccc(N2CCCC2=O)c1`, the z-score is 0.672 in assay [1]; -0.281 (inactive) in assay [2]; -0.0691 (inactive) in [3]; -0.163 (inactive) in [5]; 0.765 (inactive) in [6]; 0.968 (inactive) in [7]. Also, the values for the z-score in assay [8] and in assay [9] were 0.215 (inactive) and -0.652, respectively. For the same compound, the composite z-score in [4] was 0.552 (inactive); in assay [10] it was 0.0909.

For `CC(C)CN1CCc2nc(-c3ccccc3)c3c(c2C1)CO[C@@H](C)C3`, the z-score in assay [1] was -0.622; in assay [2], -1.33 (inactive); in assay [3] it was 1.21 (inactive); in assay [5], -0.588 (inactive); in assay [6], 0.697 (inactive); in assay [7], -0.838 (inactive). In addition, the z-score is -0.0811 (inactive) in assay [8] and 0.829 in assay [9]. Also, the composite z-score in assay [4] was 0.638 (inactive); in assay [10], -0.22.

Consider `CC(=O)OC[C@H]1O[C@H](CC=NOCC[C@@H]2C=C[C@H](OC(C)=O)[C@@H](COC(C)=O)O2)C=C[C@@H]1OC(C)=O`, for which the z-score is 0.149 in assay [1]; 0.0167 (inactive) in assay [2]; 0.0092 (inactive) in assay [3]; 0.229 (inactive) in assay [5]; 0.0282 (inactive) in assay [6]; 0.847 (inactive) in [7]. The z-score in assay [8] is 0.66 (inactive); in assay [9], 0.117. The composite z-score was -0.0986 (inactive) in assay [4] and 0.287 in assay [10].

For `CC1(C)O[C@H]2OC([C@H](O)CON3C(=O)c4ccccc4C3=O)[C@H](O)[C@H]2O1` (stereo not given in full), the z-score in assay [1] was 0.109; in assay [2] it was 0.457 (inactive); in assay [3], -0.409 (inactive); in assay [5], -0.151 (inactive); in assay [6], -0.854 (inactive); in assay [7], 0.345 (inactive). For the same compound, the z-score in assay [8] is 0.209 (inactive); in assay [9], 0.0738. Moreover, the composite z-score is -0.559 (inactive) in assay [4] and -0.261 in assay [10].
